This is an account of results in PubChem BioAssay AID720566 (Broad Institute, 2013).

Results with a measured potency or affinity are listed apart. Unmarked numbers belong to inactive results.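 Rule for the calls: active = in all runs, an absorbance decrease of 25% or more of the average positive control decrease; inconclusive = runs conflict, with both active and inactive results; inactive = all runs inactive, opposite-direction effects included.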

In this assay the target is Protein disulfide-isomerase A6 (Homo sapiens) (UniProt Q15084). The assay is described as follows: inhibitors of ERp5-mediated insulin aggregation, dose response, biochemical, turbidity, absorbance 650 nm, cherry-picked samples (AID 720566).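 Note: negative values mean less insulin aggregation so ERp5 inhibition.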 The conditions noted are these: Recombinant ERp5 insulin aggregation; series mostly up to 35 µM; activity change, negative = inhibition: at the top concentration.
Protein disulfide-isomerase A6 (Homo sapiens), sequence (Q15084 whole entry, looked up): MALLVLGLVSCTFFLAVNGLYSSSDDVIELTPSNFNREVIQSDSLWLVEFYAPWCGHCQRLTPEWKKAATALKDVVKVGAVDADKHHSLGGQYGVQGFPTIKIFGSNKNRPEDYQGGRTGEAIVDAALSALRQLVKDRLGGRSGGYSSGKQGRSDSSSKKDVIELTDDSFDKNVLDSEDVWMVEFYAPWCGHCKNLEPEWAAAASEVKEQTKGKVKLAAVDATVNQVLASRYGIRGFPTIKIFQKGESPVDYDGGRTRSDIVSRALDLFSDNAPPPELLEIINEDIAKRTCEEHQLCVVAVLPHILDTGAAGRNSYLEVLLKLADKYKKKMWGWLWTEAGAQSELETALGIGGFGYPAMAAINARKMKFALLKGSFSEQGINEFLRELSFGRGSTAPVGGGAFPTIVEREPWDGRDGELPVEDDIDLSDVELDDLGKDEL
As for `CCC(=O)N(C)C[C@H]1Oc2cc(-c3ccc(C#N)cc3)ccc2S(=O)(=O)N([C@@H](C)CO)C[C@@H]1C`, the “activity change, negative = inhibition” value was -6.46%.
Then `O=C(Nc1ccncc1)C1CC(=O)N(c2ccccc2)C1` (stereo not drawn), with 23.2%.
As for `O=C(NC1CCCC1)[C@@H]1[C@@H](CO)[C@@H]2Cn3c(ccc(-c4cccnc4)c3=O)[C@H]1N2CC1CC1`, the “activity change, negative = inhibition” value was 2.79%.
Then `O=C(Cc1ccc(NC(=O)C2CCCN(C(=O)C3CC3)C2)cc1)Nc1cccc(C(=O)N2CCCCC2)c1` (stereo not drawn), with -9.63%.
Consider `Cc1noc(C)c1NC(=O)N(C)C[C@H]1Oc2ccc(NC(=O)c3ccncc3)cc2C(=O)N([C@H](C)CO)C[C@@H]1C`, for which the “activity change, negative = inhibition” value was -1.12%.
With `O=C(C[C@@H]1C[C@H]2c3cc(NS(=O)(=O)c4ccccc4)ccc3O[C@H]2[C@H](CO)O1)NC1CCCCC1`, the “activity change, negative = inhibition” value is -9.74%.
Consider `CCN(CC)S(=O)(=O)c1cc(NC(=O)c2ccc(-n3cncn3)c([N+](=O)[O-])c2)ccc1C`, for which the “activity change, negative = inhibition” value is -4.42%.
Under `C[C@H](CO)N1C[C@H](C)[C@H](CN(C)S(=O)(=O)c2cn(C)cn2)Oc2ncc(C#Cc3ccccc3)cc2C1=O` stands -0.289%; under `Cn1c(COc2ccccc2)nnc1SCC(=O)Nc1nnc(C2CC2)s1`, 20%.
Then `Cc1ccc2nc(-c3cccc(Br)c3)c(Cc3cccc(Cl)c3)n2c1`, with -4.19%.
Under `CCN(CC)S(=O)(=O)c1ccc2c(c1)N(CC(=O)NCCN1CCOCC1)C(=O)CO2` stands 14.4%.
As for `COc1ccccc1CN(C)c1ccc(S(=O)(=O)N2CCN(C)CC2)cn1`, the “activity change, negative = inhibition” value is -5.32%.
With `C[C@@H]1CN([C@@H](C)CO)C(=O)c2cc(NS(=O)(=O)c3ccccc3)ccc2O[C@H]1CN(C)C(=O)Nc1ccc2c(c1)OCO2`, the “activity change, negative = inhibition” value is 3.54% [at 30 µM].
